A selection: hits, their analogues and other compounds. The true share with any hit is near 2.5%.
ULK1 inh: inhibitors of human ULK1 kinase; O75385; AlphaScreen Atg13 phosphorylation by ULK1, luminescence; inhibition, % at 5.96 µM; 30,000 tested, 1.9% active; AID 1259251; in the data active means inhibition above about 43%;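 further: 0% = median of compound wells and 100% = no enzyme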
Target sequence (O75385 whole entry, looked up): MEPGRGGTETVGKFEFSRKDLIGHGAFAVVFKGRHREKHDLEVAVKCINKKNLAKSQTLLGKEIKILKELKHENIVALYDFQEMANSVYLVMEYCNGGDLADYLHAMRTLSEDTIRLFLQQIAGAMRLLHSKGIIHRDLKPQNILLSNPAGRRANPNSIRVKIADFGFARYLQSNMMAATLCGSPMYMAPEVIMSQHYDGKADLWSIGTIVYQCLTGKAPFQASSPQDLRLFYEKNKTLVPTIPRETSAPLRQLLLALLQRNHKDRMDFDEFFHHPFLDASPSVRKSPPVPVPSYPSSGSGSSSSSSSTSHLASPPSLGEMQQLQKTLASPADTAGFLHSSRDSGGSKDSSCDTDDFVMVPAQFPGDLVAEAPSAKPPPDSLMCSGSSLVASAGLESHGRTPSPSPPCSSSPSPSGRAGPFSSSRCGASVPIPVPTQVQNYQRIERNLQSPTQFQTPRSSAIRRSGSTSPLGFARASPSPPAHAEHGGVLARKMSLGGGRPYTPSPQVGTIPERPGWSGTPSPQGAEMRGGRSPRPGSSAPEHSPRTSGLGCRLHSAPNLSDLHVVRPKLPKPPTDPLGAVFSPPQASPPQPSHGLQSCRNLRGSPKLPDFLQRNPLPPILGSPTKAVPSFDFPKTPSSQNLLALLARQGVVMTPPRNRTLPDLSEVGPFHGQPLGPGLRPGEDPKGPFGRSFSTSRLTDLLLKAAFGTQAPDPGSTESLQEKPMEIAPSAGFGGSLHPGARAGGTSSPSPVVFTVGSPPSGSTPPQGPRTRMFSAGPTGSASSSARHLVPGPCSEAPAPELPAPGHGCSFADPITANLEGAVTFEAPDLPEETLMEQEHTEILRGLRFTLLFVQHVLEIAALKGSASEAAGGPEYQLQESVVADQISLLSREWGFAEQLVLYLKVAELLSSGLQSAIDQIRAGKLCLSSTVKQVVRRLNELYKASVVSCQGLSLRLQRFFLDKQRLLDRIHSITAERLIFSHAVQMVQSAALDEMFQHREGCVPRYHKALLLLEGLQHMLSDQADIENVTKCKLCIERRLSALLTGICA
ASK1 inh: human ASK1 kinase inhibition, primary screen; Q99683; AlphaScreen MKK6 phosphorylation by ASK1, luminescence; inhibition, % at 7.44 µM; 22,000 tested, 0.99% active; in the data active means inhibition above about 35%;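 further: 0% = median of compound wells and 100% = no enzyme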
Numbers without * were called inactive; ! = not active in a repeat.

CC(=O)Nc1ccc(Nc2cc(Nc3ccncc3)nc(N)n2)cc1 was read as ULK1 inh 2 and ASK1 inh -1.
`O=C(Nc1ccc2[nH]ncc2c1)c1cccnc1Oc1ccccc1` gave ULK1 inh -9 and ASK1 inh -5.
Screening NC(C(=O)N1CCC(Nc2ccc3[nH]ncc3c2)C1)c1cccc(F)c1 (configuration not stated) returned ULK1 inh 30 and ASK1 inh -27.
COc1cccc2c1OCC(c1nc3ccc(-c4ccncc4)cc3[nH]1)O2 (configuration not stated) was read as ULK1 inh -2 and ASK1 inh -9.
Screening COc1cc(Nc2nc(NCCCN3CCCC3=O)c3ncn(-c4ccsc4)c3n2)cc(OC)c1OC returned ULK1 inh 5 and ASK1 inh -11.
For Cc1cc(Nc2ccc(N3CCOCC3)cc2)nc(Nc2ccccc2)n1 the results were ULK1 inh 7 and ASK1 inh 42*.
CNC(=O)c1ncccc1Nc1cc(Nc2ccc(N3CCOCC3)cc2OC)ncc1C(F)(F)F was read as ULK1 inh 46* and ASK1 inh 24.
COc1ccc(Nc2nc(C)cc(NCc3cccc(C(F)(F)F)c3)n2)cc1 was read as ULK1 inh -18 and ASK1 inh -1.
For CCNc1nc(Nc2ccc(N3CCOCC3)cc2)c2[nH]cnc2n1 the results were ULK1 inh 3 and ASK1 inh 34.
Screening Cc1ccccc1C(=O)Nc1ccccc1-c1cnn(C)c1 returned ULK1 inh 1.
Cn1nccc1Nc1ccc(-n2cc(CC(=O)Nc3ccc(N4CCOCC4)cc3)c3ccccc32)nn1 was read as ULK1 inh 49* and ASK1 inh -7.
Screening O=C(Nc1ccc2[nH]ncc2c1)[C@H]1CCCN1 returned ULK1 inh 45* and ASK1 inh -12.
For c1cc(Nc2nccc(Nc3ccc(N4CCOCC4)cc3)n2)ncn1 the results were ULK1 inh 79* and ASK1 inh 13.
Fc1ccc(-c2cc(NC3CC3)nc(-c3ccccn3)n2)cc1 was read as ULK1 inh 6.
For Cc1ccccc1OCc1nc2ccc(-c3ccnc(N)n3)cc2[nH]1 the results were ULK1 inh 43* and ASK1 inh 8.
For COc1ccc(-c2cncc(C(=O)NC3CC3)c2)cn1 the results were ULK1 inh -4 and ASK1 inh 1.
COc1ccc(CCNc2nc(Nc3ccc(-n4ccnc4)cc3)nc3nc[nH]c23)cc1 was read as ULK1 inh 27 and ASK1 inh -17.
Screening OCC1CCCN1c1nc(Nc2ccc(N3CCOCC3)cc2)c2ncn(-c3ccsc3)c2n1 (configuration not stated) returned ULK1 inh 11 and ASK1 inh 16.
N[C@@H]1CC[C@@H](C(=O)Nc2ccc3cnccc3c2)C1 was read as ULK1 inh 34 and ASK1 inh -10.
`O=C(NCc1cccc(C(F)(F)F)c1)c1ccnc(Nc2ccccn2)c1` gave ULK1 inh 1 and ASK1 inh -2.
CC(C)n1c(Nc2ccccc2)nc2c(NC3CCN(Cc4ccccc4)CC3)ncnc21 was read as ULK1 inh -7 and ASK1 inh -12.
CCN1Cc2ccc(OC)cc2C[C@@H]1C(=O)Nc1ccc(-c2cn[nH]c2)cc1OCCN(C)C was read as ULK1 inh -4 and ASK1 inh 6.
Screening Cc1ncn(-c2ccc(Nc3nccc(-c4ccc(N5CCCC(CO)C5)c(C#N)c4)n3)cc2)n1 (configuration not stated) returned ULK1 inh 65* and ASK1 inh 0.
Screening COc1ccc(-c2ccc(NS(=O)(=O)c3cc(C)c(OC)cc3C)cc2)nn1 returned ULK1 inh -63.
CN(C)CCSc1cc(-c2cn[nH]c2)ccc1NC(=O)C1COc2ccccc2O1 (configuration not stated) was read as ULK1 inh -3 and ASK1 inh -3.
Screening COc1ccc(-c2nc(NCc3nc4ccccc4[nH]3)c3[nH]cnc3n2)cn1 returned ULK1 inh 5 and ASK1 inh -6.
Cc1ccccc1OCC(=O)NC(=S)NNC(=O)c1ccc([N+](=O)[O-])cc1 was read as ULK1 inh -5.
Screening COc1cc2nc(N3CCc4ccccc4C3)nc(NCCO)c2cc1OC returned ULK1 inh -2 and ASK1 inh -6.
Screening CNC(=O)c1ccccc1Nc1cc(NCc2ccccc2)ncc1C(F)(F)F returned ULK1 inh 55* and ASK1 inh 6.
`Cn1cc(-c2ccc3cnc(Nc4ccc(C(=O)N5CCOCC5)cc4)nc3c2)cn1` gave ULK1 inh 73* and ASK1 inh -3.
Cc1cnc(Nc2ccc(N3CCOCC3)cc2)nc1Nc1ccc(N2CCOCC2)cc1 was read as ULK1 inh 13 and ASK1 inh 21.
`Cc1nc(C)n(-c2ccc(Nc3cc4cc(-c5cn[nH]c5)ccc4cn3)cc2)n1` gave ULK1 inh 81* and ASK1 inh -35.
For CCCCNC(=O)c1ccc(Cl)cc1O the results were ULK1 inh 43*!.
Screening O=C(O)C1CCCN(C2CCN(Cc3ccccc3)CC2)C1 (configuration not stated) returned ULK1 inh -10.
`COc1cc(N2CCOCC2)ccc1Nc1cc(-c2ocnc2-c2cnn(C)c2)ccn1` gave ULK1 inh -1 and ASK1 inh 9.
`COc1cc(Nc2nc(-c3ccc(N4CCOCC4)nc3)ncc2C)cc(OC)c1OC` gave ULK1 inh 89* and ASK1 inh 9.
Screening COc1cc(N2CCOCC2)ccc1Nc1cc(Nc2ccccc2C(N)=O)c(C(F)F)cn1 returned ULK1 inh 83* and ASK1 inh -31.
`c1ccc(Oc2ccccc2-c2ccnc(NC3CCCCC3)c2)cc1` gave ULK1 inh 6 and ASK1 inh 0.
CC(C)n1cnc2c(Nc3ccc4c(c3)OCO4)nc(N3CCN(Cc4ccc5c(c4)OCO5)CC3)nc21 was read as ULK1 inh 24 and ASK1 inh 16.
`CN1CCN(C(=O)c2ccc(-c3nccc(NCc4cccnc4)n3)cc2)CC1` gave ULK1 inh 2 and ASK1 inh -8.
For Cc1cc(Nc2ccc(N3CCOCC3)cc2)nc(Nc2ccncc2)n1 the results were ULK1 inh 5 and ASK1 inh 21.
O=C1CCCN1CCCNc1ncnc2nc(Nc3ccc(N4CCOCC4)cc3)[nH]c12 was read as ULK1 inh 7 and ASK1 inh -4.
`CN(C)C(=O)C(=O)c1c[nH]c2ccc(Nc3cc(Nc4ccccn4)c(C(F)(F)F)cn3)cc12` gave ULK1 inh 45* and ASK1 inh 19.
Nc1cccc(-c2ccc(C(=O)NCCc3ccc(O)cc3)s2)c1 was read as ULK1 inh 43* and ASK1 inh 7.
c1ccc(CNc2nc(N3CCN(Cc4ccc5c(c4)OCO5)CC3)nc3c2ncn3C2CCCCC2)cc1 was read as ULK1 inh 8 and ASK1 inh 6.
COc1cc(NC(C)CCCN)c2ncccc2c1 (configuration not stated) was read as ULK1 inh 64*.
Screening FC(F)(F)c1ccc(Nc2nc(Nc3ccc(N4CCOCC4)cc3)c3[nH]cnc3n2)cc1 returned ULK1 inh 29 and ASK1 inh 25.
Cc1cc(Nc2ccccc2)nc(Nc2ccncn2)n1 was read as ULK1 inh 0 and ASK1 inh 7.
Screening c1ccc(Nc2nc(NCCOc3ccccc3)c3[nH]cnc3n2)cc1 returned ULK1 inh 28 and ASK1 inh 7.
COc1ccc(CC(=O)Nc2cc(Nc3ccccc3NC(C)=O)c(C(F)(F)F)cn2)cc1 was read as ULK1 inh 41 and ASK1 inh 7.
`N#Cc1cc(-c2ccnc(Nc3cccc(N)c3)n2)ccc1N1CCCC1` gave ULK1 inh 41 and ASK1 inh 19.
For Cc1ncn(-c2ccc(Nc3nccc(-c4ccc(NS(C)(=O)=O)cc4)n3)cc2)n1 the results were ULK1 inh 57* and ASK1 inh 6.
Screening CCOc1nc2cccc(C(=O)OC(C)OC(=O)OC3CCCCC3)c2n1Cc1ccc(-c2ccccc2-c2nn[nH]n2)cc1 (configuration not stated) returned ULK1 inh 53*.
